The values below come from PubChem BioAssay (NCI).

Holding throughout (experiment): NCI-60 one-dose screen, 48 h (100 = growth as untreated, 0 = no growth, -100 = all killed)
What all share (conditions): 10 µM unless noted

Assay [1] relates to SR leukemia.
For assay [2], the system named is RPMI-8226 leukemia.
Assay [3] concerns OVCAR-8 ovarian.
The test system of assay [4] is OVCAR-5 ovarian.
Assay [5] concerns OVCAR-4 ovarian.
Assay [6] concerns SK-OV-3 ovarian.
Assay [7] deals with IGROV1 ovarian.
Assay [8] concerns OVCAR-3 ovarian.
Assay [9] deals with HS 578T breast.
Assay [10] has as its system NCI/ADR-RES ovarian.
Assay [11] has as its system T-47D breast.
For assay [12], the system named is BT-549 breast.
Assay [13] has as its system MDA-MB-435 melanoma.
The test system of assay [14] is SW-620 colon.
In assay [15] the test system is MCF7 breast.
Assay [16] concerns HCT-116 colon.
Assay [17] concerns HCC-2998 colon.
Assay [18] has as its system KM12 colon.

The structures appear in SMILES notation. The panel holds about 83,000 compounds, 20% with a hit somewhere; the sample as a whole holds those more often.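 Assay: single dose, 48 h. Readout: percent growth (0 = no net growth; negative = cell death). Active: <10.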 Unmarked numbers belong to inactive results. Active and inactive are the calls of the source.

Consider `O=[N+]([O-])/C(=C\c1ccco1)c1ccccc1Cl`, for which the growth is 55.3% in assay [1]; 85.9% in [2]; 81.6% in assay [3]; 75.4% in assay [4]; 69.3% in [5]; 60.1% in assay [6]. Moreover, the growth in [7] is 75.7%; in [8], 77.9%; in assay [9] it was 84.8%; in [10], 85.5%; in assay [11] it was 36.6%; in [12], 9.05% (active). In addition, the growth is 75.6% in assay [13]; 84.1% in [14]; 38.4% in assay [15]; 11.8% in assay [16]; 94.9% in [17]; 89.5% in assay [18].
Take `COc1ccc2c(c1)c(-c1ccc(-c3cn(C)c4ccc(OC)cc34)[nH]1)cn2C`: the growth in assay [1] was -10.7% (active); in [2], 2.15% (active); in [3], 7.19% (active); in assay [4], 30.9%; in assay [5] it was -40.3% (active); in assay [6], 50.9%. Moreover, the growth is 23.1% in assay [7]; -42% (active) in assay [8]; -13% (active) in [9]; 3.06% (active) in assay [10]; -51.2% (active) in assay [11]; -28.1% (active) in assay [12]. For the same molecule, the growth in assay [13] was 41.8%; in assay [14], -48.6% (active); in assay [15] it was 38.9%; in assay [16], 4.08% (active); in assay [17], -3.55% (active); in assay [18], 9.21% (active).
As for `CCOC(=O)c1c2c(n3ccccc13)C(=O)c1ncccc1C2=O`, the growth is 18.6% in [1]; 29.2% in [2]; 5.6% (active) in assay [3]; 42.2% in assay [4]; 16.6% in [5]; 22.2% in assay [6]. Also, the growth in assay [7] is 31.8%; in [8] it was -19.8% (active); in [9] it was 52.6%; in assay [10] it was 4.98% (active); in assay [11], 41.8%; in assay [12], 31.6%. The growth in assay [13] was 39.8%; in assay [14] it was 21.9%; in [15], 5.14% (active); in assay [16], 0.586% (active); in assay [17] it was 38.2%; in assay [18] it was 24.1%.
As for `N#C/C(=C\c1ccc(Br)cc1)c1cc2ccccc2[nH]1`, the growth in [1] was 81.2%; in assay [2] it was 78.9%; in assay [3], 96.8%; in assay [4], 93.9%; in [5], 112%; in assay [6], 81%. The growth in assay [7] was 91.4%; in assay [8] it was 107%; in assay [9], 98.4%; in assay [10], 98.7%; in assay [11] it was 74.7%; in [12], 97%. In addition, the growth was 99.1% in assay [13]; 93.4% in assay [14]; 62.2% in assay [15]; 84.7% in assay [16]; 101% in assay [17]; 90.7% in [18].
As for `Cn1c(=O)c2c(c3ccccc31)OC(N)=C(C#N)C21C(=O)c2ccccc2C1=O`, the growth in [1] was 105%; in assay [2] it was 94.8%; in assay [3], 97.5%; in assay [4], 98%; in [5], 92.4%; in assay [6], 90.8%. The growth is 92.4% in assay [7]; 98.7% in [8]; 81.5% in [9]; 103% in assay [10]; 96.3% in assay [11]; 87.2% in assay [12]. Further, the growth in [13] was 98.4%; in assay [14] it was 82.3%; in assay [15], 90%; in assay [16], 92.2%; in assay [17] it was 101%; in assay [18], 95.2%.
With `CN(CCC#N)c1ccc(/C=C2\NC(=O)NC2=O)cc1`, the growth is 102% in [1]; 110% in assay [2]; 111% in [3]; 98.7% in [4]; 102% in assay [5]; 105% in [6]. The growth in assay [7] was 105%; in [8], 121%; in [9], 88.8%; in [10] it was 93.2%; in [11], 112%; in [12], 51.4%. Further, the growth in assay [13] is 93.1%; in assay [14] it was 99.8%; in [15], 102%; in [16], 91.2%; in assay [17], 96.7%; in assay [18], 101%.
In the case of `CC1COCC(C)N1C1=C(Cl)C(=O)c2ccccc2C1=O` (configuration not stated), the growth is 41.6% in [1]; 52.5% in [2]; 47.4% in assay [3]; 106% in assay [4]; -4.76% (active) in assay [5]; 95.9% in [6]. Also, the growth in assay [7] is 50.4%; in [8] it was 46.1%; in [9], 100%; in assay [10] it was 76.8%; in [11], -55.2% (active); in assay [12], 76%. Further, the growth was 29.6% in assay [13]; 42.6% in assay [14]; 50.8% in [15]; -9.39% (active) in [16]; 101% in [17]; 89% in assay [18].
With `Cc1cc(C)cc(Nc2ccc([N+](=O)[O-])c(NCCN3CCOCC3)n2)c1`, the growth in assay [1] is 17%; in assay [2], 11.5%; in [3] it was 20%; in [4] it was 52.9%; in assay [5], 52.6%; in [6], 50.3%. For the same molecule, the growth in assay [7] was 23.5%; in [8] it was 2.95% (active); in assay [9], 21.6%; in assay [10], 18.1%; in assay [11] it was 56.3%; in [12], 9.31% (active). Besides, the growth in assay [13] was -30.1% (active); in assay [14], 31%; in assay [15], 13.2%; in assay [16] it was 5.31% (active); in assay [17] it was 9% (active); in [18] it was 15.4%.
In the case of `CCN(CC)c1ccc(/C=C\c2cc(C)c3cc(C)ccc3n2)cc1`, the growth in [1] was 34.2%; in assay [2] it was 17.3%; in assay [3], 34.8%; in assay [4] it was 70.9%; in assay [5], 50.4%; in [6] it was 40.1%. The growth was 22% in assay [7]; 33.4% in assay [8]; 42.5% in [9]; -4.28% (active) in assay [10]; -22.3% (active) in assay [11]; -11.5% (active) in assay [12]. The growth was 3.36% (active) in assay [13]; 23.1% in assay [14]; 19.9% in [15]; 6.6% (active) in assay [16]; 13.6% in [17]; 27.1% in assay [18].
